# According to the supplement of paper PMC12067093, “Discovery and optimisation of a covalent ligand for TRIM25 and its application to targeted protein ubiquitination” (Chemical Science, 2025):
# The full data set covers some 21,000 targets. This sample favours those with the largest changes.
# Compound: CC1Cc2ccccc2N1C(=O)C1CCCN(C1)C(=O)CCl (mixture of isomers) [TRIM25 ligand 11 (diastereomer mixture)]
# Assay: probe-labelled cysteine peptide fold change vs DMSO (competition) (log2 fold change); higher = less target engagement (more negative = stronger competition)
# Conditions: THP-1, incubation time: 4 h
# 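Further: competitive chemoproteomic profiling in live THP-1 cells with an iodoacetamide desthiobiotin (IA-DTB) probe, comparing probe-labelled peptide intensities in compound-treated cells against DMSO-treated controls.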
# Sequence of UniProt P12004 (P12004 whole entry, looked up): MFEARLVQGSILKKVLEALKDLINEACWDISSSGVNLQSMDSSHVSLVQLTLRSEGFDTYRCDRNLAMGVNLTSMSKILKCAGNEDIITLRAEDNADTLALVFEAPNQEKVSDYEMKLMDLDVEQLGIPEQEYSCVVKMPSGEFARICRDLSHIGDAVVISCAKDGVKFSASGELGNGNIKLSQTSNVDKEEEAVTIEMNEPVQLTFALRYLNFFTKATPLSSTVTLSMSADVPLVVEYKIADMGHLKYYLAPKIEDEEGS
# Sequence of UniProt Q8TEA1 (Q8TEA1 whole entry): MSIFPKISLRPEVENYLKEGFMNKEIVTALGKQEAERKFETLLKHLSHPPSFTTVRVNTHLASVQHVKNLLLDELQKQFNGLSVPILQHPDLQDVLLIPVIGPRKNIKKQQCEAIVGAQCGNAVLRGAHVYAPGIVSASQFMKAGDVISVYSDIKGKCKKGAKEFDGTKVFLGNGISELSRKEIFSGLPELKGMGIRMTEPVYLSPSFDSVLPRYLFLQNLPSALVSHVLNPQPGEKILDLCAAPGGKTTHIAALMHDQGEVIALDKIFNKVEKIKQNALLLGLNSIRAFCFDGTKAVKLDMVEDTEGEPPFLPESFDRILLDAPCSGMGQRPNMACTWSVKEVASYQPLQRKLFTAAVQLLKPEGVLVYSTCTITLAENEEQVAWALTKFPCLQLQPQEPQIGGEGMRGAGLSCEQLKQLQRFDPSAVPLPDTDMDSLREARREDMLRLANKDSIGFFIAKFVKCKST
# Sequence of UniProt Q56VL3 (Q56VL3 whole entry, looked up): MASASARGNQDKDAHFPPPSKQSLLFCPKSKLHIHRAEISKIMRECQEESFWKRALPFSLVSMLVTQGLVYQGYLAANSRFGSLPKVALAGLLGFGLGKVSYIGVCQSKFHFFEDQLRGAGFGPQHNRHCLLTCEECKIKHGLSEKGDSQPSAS
# Sequence of UniProt O15381 (O15381 whole entry, looked up): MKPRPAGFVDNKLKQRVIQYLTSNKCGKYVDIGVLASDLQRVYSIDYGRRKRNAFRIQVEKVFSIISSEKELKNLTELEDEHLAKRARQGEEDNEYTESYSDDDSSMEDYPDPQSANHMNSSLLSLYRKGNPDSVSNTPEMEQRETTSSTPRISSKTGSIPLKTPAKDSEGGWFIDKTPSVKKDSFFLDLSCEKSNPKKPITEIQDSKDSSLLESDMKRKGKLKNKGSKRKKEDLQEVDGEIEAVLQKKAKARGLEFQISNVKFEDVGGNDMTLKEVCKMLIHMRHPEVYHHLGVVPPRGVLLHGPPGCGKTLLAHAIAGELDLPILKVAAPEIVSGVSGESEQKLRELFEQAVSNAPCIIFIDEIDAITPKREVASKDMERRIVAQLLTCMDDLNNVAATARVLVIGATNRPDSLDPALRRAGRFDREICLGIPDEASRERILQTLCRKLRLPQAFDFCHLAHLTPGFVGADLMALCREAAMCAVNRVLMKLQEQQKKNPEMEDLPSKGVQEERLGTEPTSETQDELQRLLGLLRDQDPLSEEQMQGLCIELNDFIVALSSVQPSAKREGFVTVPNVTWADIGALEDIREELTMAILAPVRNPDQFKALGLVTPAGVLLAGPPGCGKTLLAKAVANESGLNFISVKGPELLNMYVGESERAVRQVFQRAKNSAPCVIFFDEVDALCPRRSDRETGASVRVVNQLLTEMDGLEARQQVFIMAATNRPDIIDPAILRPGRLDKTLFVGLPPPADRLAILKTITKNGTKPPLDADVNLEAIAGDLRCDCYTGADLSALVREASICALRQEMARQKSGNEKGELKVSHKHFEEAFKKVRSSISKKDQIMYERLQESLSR
# Sequence of UniProt Q9UGV2 (Q9UGV2 whole entry, looked up): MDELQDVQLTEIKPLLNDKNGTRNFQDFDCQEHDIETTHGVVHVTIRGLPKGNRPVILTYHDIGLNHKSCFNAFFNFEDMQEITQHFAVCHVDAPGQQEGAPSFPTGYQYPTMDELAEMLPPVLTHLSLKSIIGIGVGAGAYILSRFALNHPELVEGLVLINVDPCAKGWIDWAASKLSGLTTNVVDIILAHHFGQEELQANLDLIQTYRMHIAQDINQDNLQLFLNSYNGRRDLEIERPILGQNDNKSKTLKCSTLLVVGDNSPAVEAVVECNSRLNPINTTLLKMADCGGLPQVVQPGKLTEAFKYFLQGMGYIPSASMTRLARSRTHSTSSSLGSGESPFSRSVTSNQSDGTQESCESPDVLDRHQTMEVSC
# Sequence of UniProt Q8WUM0 (Q8WUM0 whole entry, looked up): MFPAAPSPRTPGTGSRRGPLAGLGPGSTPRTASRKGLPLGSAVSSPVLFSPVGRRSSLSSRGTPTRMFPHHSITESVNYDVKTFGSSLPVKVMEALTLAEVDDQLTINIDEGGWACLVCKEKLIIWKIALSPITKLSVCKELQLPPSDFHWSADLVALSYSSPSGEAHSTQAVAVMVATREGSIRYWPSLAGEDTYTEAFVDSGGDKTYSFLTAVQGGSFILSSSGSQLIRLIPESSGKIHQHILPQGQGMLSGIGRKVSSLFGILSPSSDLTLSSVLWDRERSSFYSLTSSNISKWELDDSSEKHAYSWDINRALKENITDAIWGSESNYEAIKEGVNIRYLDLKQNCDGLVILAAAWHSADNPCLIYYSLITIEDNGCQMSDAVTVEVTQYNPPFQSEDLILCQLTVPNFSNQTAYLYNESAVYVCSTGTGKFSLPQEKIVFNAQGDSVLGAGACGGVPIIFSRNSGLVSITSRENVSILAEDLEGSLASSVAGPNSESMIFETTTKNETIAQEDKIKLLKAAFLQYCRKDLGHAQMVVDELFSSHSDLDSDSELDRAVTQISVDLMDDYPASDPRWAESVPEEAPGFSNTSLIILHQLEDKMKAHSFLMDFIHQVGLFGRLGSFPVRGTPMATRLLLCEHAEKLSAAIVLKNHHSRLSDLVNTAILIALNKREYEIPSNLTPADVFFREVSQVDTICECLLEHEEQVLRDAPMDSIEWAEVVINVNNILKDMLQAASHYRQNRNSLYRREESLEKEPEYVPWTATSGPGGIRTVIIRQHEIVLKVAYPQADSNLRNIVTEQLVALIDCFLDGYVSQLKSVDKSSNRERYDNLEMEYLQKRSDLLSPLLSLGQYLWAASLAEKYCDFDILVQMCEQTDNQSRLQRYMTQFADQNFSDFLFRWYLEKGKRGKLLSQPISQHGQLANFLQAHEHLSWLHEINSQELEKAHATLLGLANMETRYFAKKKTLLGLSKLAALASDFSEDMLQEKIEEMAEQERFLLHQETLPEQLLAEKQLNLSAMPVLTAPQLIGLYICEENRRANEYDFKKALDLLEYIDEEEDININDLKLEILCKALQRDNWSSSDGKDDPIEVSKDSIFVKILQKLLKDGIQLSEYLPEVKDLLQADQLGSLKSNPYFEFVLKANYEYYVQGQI
# Sequence of UniProt Q99497 (Q99497 whole entry, looked up): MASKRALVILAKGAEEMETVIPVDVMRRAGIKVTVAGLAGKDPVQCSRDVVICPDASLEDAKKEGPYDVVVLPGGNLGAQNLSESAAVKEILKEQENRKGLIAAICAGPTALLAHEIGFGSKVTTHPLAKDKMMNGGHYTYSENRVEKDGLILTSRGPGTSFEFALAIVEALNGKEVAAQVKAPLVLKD
# Sequence of UniProt O95848 (O95848 whole entry, looked up): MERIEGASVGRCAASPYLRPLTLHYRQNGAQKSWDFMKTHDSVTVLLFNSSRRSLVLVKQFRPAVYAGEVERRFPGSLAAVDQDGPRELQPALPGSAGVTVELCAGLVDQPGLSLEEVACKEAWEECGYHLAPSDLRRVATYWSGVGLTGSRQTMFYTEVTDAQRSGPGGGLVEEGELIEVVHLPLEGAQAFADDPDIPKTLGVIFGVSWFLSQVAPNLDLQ
# Sequence of UniProt Q9ULX3 (Q9ULX3 whole entry, looked up): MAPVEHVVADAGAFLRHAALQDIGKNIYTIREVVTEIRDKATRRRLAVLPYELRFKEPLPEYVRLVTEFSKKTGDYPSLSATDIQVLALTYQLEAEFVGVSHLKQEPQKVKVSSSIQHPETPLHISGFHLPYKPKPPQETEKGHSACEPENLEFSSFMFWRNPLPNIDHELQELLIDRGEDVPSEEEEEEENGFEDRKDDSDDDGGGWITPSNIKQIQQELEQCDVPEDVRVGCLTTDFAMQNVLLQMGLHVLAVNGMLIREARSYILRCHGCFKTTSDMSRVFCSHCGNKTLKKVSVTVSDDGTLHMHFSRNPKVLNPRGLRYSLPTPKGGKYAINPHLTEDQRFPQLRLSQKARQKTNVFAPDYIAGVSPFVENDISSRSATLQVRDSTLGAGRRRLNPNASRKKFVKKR
# Sequence of UniProt Q5TFE4 (Q5TFE4 whole entry, looked up): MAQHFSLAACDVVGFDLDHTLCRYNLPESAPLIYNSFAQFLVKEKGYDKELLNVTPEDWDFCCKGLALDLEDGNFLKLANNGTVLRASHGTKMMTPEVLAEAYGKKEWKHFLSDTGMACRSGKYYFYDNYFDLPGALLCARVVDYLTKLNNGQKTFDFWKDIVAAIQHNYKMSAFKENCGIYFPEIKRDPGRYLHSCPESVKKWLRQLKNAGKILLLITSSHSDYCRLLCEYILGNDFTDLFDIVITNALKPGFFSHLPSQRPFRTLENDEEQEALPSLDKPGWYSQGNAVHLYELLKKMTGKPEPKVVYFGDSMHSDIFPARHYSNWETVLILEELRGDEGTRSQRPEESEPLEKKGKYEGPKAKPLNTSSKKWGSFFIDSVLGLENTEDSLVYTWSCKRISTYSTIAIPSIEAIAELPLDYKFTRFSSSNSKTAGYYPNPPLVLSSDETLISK
# Sequence of UniProt P11177 (P11177 whole entry, looked up): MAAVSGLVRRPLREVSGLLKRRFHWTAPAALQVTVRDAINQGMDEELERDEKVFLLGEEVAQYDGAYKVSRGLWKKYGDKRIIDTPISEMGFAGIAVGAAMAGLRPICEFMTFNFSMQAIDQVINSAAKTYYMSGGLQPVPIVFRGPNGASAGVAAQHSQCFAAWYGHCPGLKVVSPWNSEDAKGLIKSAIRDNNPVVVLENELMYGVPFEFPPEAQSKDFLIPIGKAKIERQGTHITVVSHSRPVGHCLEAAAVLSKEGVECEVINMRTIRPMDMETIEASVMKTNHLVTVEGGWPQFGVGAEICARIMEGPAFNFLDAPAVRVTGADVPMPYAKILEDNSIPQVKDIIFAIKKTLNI
Target,probe-labelled cysteine peptide fold change (10 µM),probe-labelled cysteine peptide fold change (50 µM)
PATZ1_Q9HBE1_297_EAGILPCGLCGK (UniProt Q9HBE1),0.00899,-0.0723
PABPC4_Q13310-3_488_VGSECPDR (UniProt Q13310),-0.118,-0.166
PDS5A_Q29RF7_686_VLSFTHPTSFHSAETYESLLQCLR (UniProt Q29RF7),-0.152,-0.172
P4HB_P07237_53+56_YLLVEFYAPWCGHCK (UniProt P07237),-0.316,-0.77
PAK2_Q13177_352_ECLQALEFLHANQVIHR (UniProt Q13177),0.0134,0.223
NSUN2_Q08J23_673+678_YEPDSANPDALQCPIVLCGWR (UniProt Q08J23),0.0479,0.0634
NUP160_Q12769_529_NLQQEFWCK (UniProt Q12769),0.248,0.177
P4HA1_P13674_293_QKYEMLCR (UniProt P13674),-0.0868,-0.162
OCIAD2_Q56VL3_106_VSYIGVCQSK (UniProt Q56VL3),-0.0503,0.116
NSUN6_Q8TEA1_242_ILDLCAAPGGK (UniProt Q8TEA1),0.157,-0.0703
NDUFV2_P19404_135+140_YHIQVCTTTPCMLR (UniProt P19404),0.0444,-0.234
OSBPL3_Q9H4L5_114_CIDLDTEEHIYHLK (UniProt Q9H4L5),-0.0859,0.0383
NOP58_Q9Y2X3_106_LNLSCIHSPVVNELMR (UniProt Q9Y2X3),0.0103,0.12
PAICS_P22234_100_CGETAFIAPQCEMIPIEWVCR (UniProt P22234),0.00496,0.1
NUDT14_O95848_12_CAASPYLRPLTLHYR (UniProt O95848),-0.125,0.0208
PACSIN2_Q9UNF0_465_MEDEDEQGWCK (UniProt Q9UNF0),0.118,0.00577
PCID2_Q5JVF3_25_DGASCAELVSFK (UniProt Q5JVF3),-0.115,-0.0805
NOL10_Q9BSC4_147_DFSYHYPSCDLYFVGASSEVYR (UniProt Q9BSC4),-0.459,-0.299
PDHB_P11177_161_GPNGASAGVAAQHSQCFAAWYGHCPGLK (UniProt P11177),0.0327,0.0759
NUP205_Q92621_1032_TCLHAILNILEK (UniProt Q92621),0.00038,-0.0819
NDRG3_Q9UGV2_30_NFQDFDCQEHDIETTHGVVHVTIR (UniProt Q9UGV2),0.0929,0.0549
PCBP1_Q15365_293_GYWASLDASTQTTHELTIPNNLIGCIIGR (UniProt Q15365),-0.0964,-0.174
OPLAH_O14841_408_LLPASFPCIFGPGENQPLSPEASR (UniProt O14841),-0.283,-0.252
PARP14_Q460N5_1274_ECSQQAQQR (UniProt Q460N5),0.0962,-0.0412

Target,probe-labelled cysteine peptide fold change (10 µM),probe-labelled cysteine peptide fold change (50 µM)
NOL6_Q9H6R4_256_LHPCPPPDFFRPCR (UniProt Q9H6R4),0.0181,0.0433
PA2G4_Q9UQ80_296_MGVVECAKHELLQPFNVLYEK (UniProt Q9UQ80),-0.781,-0.434
NFX1_Q12986_295_STCDSENLAVINK (UniProt Q12986),0.0624,-0.0282
OSBPL1A_Q9BXW6_520_DCGGGDALSNGIK (UniProt Q9BXW6),0.00496,0.0314
NDRG1_Q92597_289_MADCGGLPQISQPAK (UniProt Q92597),-0.006,-0.0335
PDS5B_Q9NTI5_732_YAIHCIHAIFSSK (UniProt Q9NTI5),-0.00231,0.0228
NCKIPSD_Q9NZQ3_138_QPNGVCR (UniProt Q9NZQ3),-0.0933,-0.32
PCDH17_O14917_335_DLGPNPIPAHCK (UniProt O14917),0.6,0.546
NUDC_Q9Y266_188_WTQTLSELDLAVPFCVNFR (UniProt Q9Y266),-0.0574,0.00376
NLRX1_Q86UT6_259_LAGTGLCSDPEEPQEPAAIIVNLLR (UniProt Q86UT6),0.274,-0.746
NCDN_Q9UBB6-2_5_ASDCEPALNQAEGR (UniProt Q9UBB6),0.0744,-0.297
NIT2_Q9NQR4_153_VGLGICYDMR (UniProt Q9NQR4),-0.261,-1.18
NDUFAF4_Q9P032_87_AAETCQEPK (UniProt Q9P032),-0.0492,-0.243
NF1_P21359_1016_LCQLVEVMMAR (UniProt P21359),0.0549,0.181
NECAP2_Q9NVZ3_11_MEESGYESVLCVKPDVHVYR (UniProt Q9NVZ3),-0.174,-0.048
NOC4L_Q9BVI4_509_KGPEPVPLEFIPAQGLLGRPGELCAQHFTLS (UniProt Q9BVI4),0.0196,-0.199
NLN_Q9BYT8_451_YNHAACFGLQPGCLLPDGSR (UniProt Q9BYT8),0.193,0.181
NEMF_O60524_575_YLTPGDIYVHADLHGATSCVIK (UniProt O60524),0.0554,0.13
PARK7_Q99497_46_VTVAGLAGKDPVQCSR (UniProt Q99497),-0.13,-0.213
P4HB_P07237_397+400_NVFVEFYAPWCGHCK (UniProt P07237),-0.122,-0.34
NUP107_P57740_749_EHLCIR (UniProt P57740),0.128,0.0884
NUS1_Q96E22_235_QKRPTDLDVDTLASLLSSNGCPDPDLVLK (UniProt Q96E22),-0.332,-0.641
NOP2_P46087_393_ILDMCCAPGGK (UniProt P46087),-0.0381,-0.0998
NPTX1_Q15818_89_CESQSTLDPGAGEAR (UniProt Q15818),-0.269,0.111

Target,probe-labelled cysteine peptide fold change (10 µM),probe-labelled cysteine peptide fold change (50 µM)
NSUN5P1_Q3KNT7-3_149_AAAGACTPPCT<|>NSUN5_Q96P11-2_461_AAAGACTPPCT (UniProt Q96P11+Q3KNT7),0.129,-0.0921
NUP160_Q12769_1042_QLVVVLCER (UniProt Q12769),0.25,0.0629
NDUFB10_O96000_119_EGQNYQQNCIK (UniProt O96000),-0.0835,-0.0614
PADI2_Q9Y2J8_629_GLLEPLGLECTFIDDISAYHK (UniProt Q9Y2J8),0.0551,0.0618
NKRF_O15226_386_VFLQDHCLAEGYGTKK (UniProt O15226),-0.274,-0.153
PAFAH1B1_P43034_281_EHEHVVECISWAPESSYSSISEATGSETK (UniProt P43034),-0.156,0.158
NUTF2_P61970_80_IQHSITAQDHQPTPDSCIISMVVGQLKADEDPIMGFHQMFLLK (UniProt P61970),-0.758,-0.409
NUP188_Q5SRE5_161_VEYADCVDK (UniProt Q5SRE5),0.394,0.321
NSUN5_Q96P11_278+279_AGVSCCELAEEDFLAVSPSDPR (UniProt Q96P11),0.234,-0.117
NSUN5_Q96P11_308_YHEVHYILLDPSCSGSGMPSR (UniProt Q96P11),-0.725,-0.0597
PDF_Q9HBH1_222_IIQHEMDHLQGCLFIDK (UniProt Q9HBH1),-0.0352,0.0675
NT5DC2_Q9H857_475_FSDLYMASLSCLLNYR (UniProt Q9H857),0.0123,0.0662
NOB1_Q9ULX3_147_GHSACEPENLEFSSFMFWR (UniProt Q9ULX3),-0.0264,-0.119
NVL_O15381_431_FDREICLGIPDEASR (UniProt O15381),-0.0502,0.0728
PDCD4_Q53EL6_288_GTVDCVQAR (UniProt Q53EL6),0.164,0.233
NET1_Q7Z628_267_GYCSNQLAAK (UniProt Q7Z628),0.0505,0.103
NUP133_Q8WUM0_457_IVFNAQGDSVLGAGACGGVPIIFSR (UniProt Q8WUM0),-0.146,-0.142
PCNA_P12004_135_LMDLDVEQLGIPEQEYSCVVK (UniProt P12004),-0.113,0.0916
NIT1_Q86X76_251+259_AIETQCYVVAAAQCGR (UniProt Q86X76),0.553,0.575
PDPR_Q8NCN5_357_LVNCPETFTPDMR (UniProt Q8NCN5),-0.0721,0.18
NLRX1_Q86UT6_779_DLRDLLLHDQCQITTLR (UniProt Q86UT6),-0.173,-0.114
NT5DC1_Q5TFE4_139_YYFYDNYFDLPGALLCAR (UniProt Q5TFE4),0.416,0.718
